Measurements: PubChem BioAssay (EPA / NIEHS)
Results filed as inconclusive are left out. Active and inactive are the calls of the source. Rule for the calls: active = hit-call score of the fitted dose curve at least 0.9, where 1 is the maximum; inconclusive = response in the unintended direction; inactive = score below 0.9.

Legend:
[1] = ACEA_AR_agonist_AUC_viability: ACEA Biosciences xCELLigence Real-Time Cell Analysis on Androgen Receptor Agonism for Viability (AID 2283775);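 for AC50: viability read 80 hours after compound addition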
Method in brief: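 Viability endpoint from xCELLigence impedance in 22Rv1 prostate cells at 80 h. Eight-point series, 100 uM maximum final.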

[2] = ACEA_AR_antagonist_AUC_viability: ACEA Biosciences xCELLigence Real-Time Cell Analysis on Androgen Receptor Antagonism for Viability (AID 2283776);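 note: 22Rv1 human prostate cancer cells growing on impedance electrode plates; area under impedance growth curve at 80 h after dosing as viability; hits lower the growth signal relative to DMSO meaning cytotoxicity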
Method in brief: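 Impedance read-out (RT-CES): area under growth curve at 80 h post-dose, loss of signal scored vs DMSO baseline. 22Rv1 cells; 8-pt 1:4 series, top 100 uM final, ≤0.5% DMSO; biological duplicate.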

[3] = ACEA_ER_AUC_viability: ACEA Biosciences xCELLigence Real-Time Cell Analysis on Estrogen Receptor Agonism for Viability (AID 2283782);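 note: hit means loss of impedance signal meaning reduced cell growth or viability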
Method in brief: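 Read-out: real-time electrical impedance (RT-CES) area under curve, loss of signal taken as reduced viability, normalized to DMSO baseline. T-47D cells, charcoal-stripped serum medium, compounds up to 100 uM final, continuous exposure, 80 h.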

[4] = STM_H9_NormalizedViability: Cytotoxicity Assessment at 120 hours in the Stemina devTOX quickPredict H9 human embryonic stem cell (hESC)-based Assay (AID 2283784)
Method in brief: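 CellTiter-Fluor RFU, background-subtracted, expressed relative to 0.1% DMSO neutral control by plate. Pluripotent H9 cells; treatment with daily re-dosing. Plates carried 1uM methotrexate (positive) and 5 nM methotrexate (negative) references.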

AR (gene 367) [5] = target: AR (gene 367) (UniProt P10275); test: ACEA_AR_antagonist_80hr: ACEA Biosciences xCELLigence Real-Time Cell Analysis on Androgen Receptor Antagonism for Proliferation (AID 2283787);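 note: 22Rv1 human prostate cancer cells with growth followed by electrical impedance; hits lower the impedance growth signal relative to DMSO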
AR (gene 367), sequence (P10275 whole entry, looked up): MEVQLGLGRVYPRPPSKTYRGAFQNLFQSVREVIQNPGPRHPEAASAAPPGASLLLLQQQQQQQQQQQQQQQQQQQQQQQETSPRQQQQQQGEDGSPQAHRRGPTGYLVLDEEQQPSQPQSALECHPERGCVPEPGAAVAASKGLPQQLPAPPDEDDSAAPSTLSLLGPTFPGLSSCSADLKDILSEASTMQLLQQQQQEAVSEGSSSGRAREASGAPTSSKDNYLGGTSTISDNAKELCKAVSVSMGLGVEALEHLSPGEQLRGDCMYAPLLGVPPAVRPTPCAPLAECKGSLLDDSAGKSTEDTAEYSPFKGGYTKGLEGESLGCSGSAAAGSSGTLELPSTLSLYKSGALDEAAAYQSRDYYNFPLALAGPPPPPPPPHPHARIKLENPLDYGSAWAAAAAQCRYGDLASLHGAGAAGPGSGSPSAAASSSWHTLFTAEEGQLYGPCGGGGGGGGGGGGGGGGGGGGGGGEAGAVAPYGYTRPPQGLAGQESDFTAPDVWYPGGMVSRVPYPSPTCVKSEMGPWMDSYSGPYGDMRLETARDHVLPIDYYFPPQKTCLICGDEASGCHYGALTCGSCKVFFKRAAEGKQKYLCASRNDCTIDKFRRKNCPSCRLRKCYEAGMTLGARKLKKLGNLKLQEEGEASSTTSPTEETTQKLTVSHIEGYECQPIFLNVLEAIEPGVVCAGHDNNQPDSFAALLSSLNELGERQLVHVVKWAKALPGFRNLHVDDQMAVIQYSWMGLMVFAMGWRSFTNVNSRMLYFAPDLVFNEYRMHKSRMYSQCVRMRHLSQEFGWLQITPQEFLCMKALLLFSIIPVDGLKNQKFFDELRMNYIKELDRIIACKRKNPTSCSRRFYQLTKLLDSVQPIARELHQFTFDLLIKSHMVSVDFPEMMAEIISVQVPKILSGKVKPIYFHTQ
Method in brief: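 Measures real-time proliferation of 22Rv1 prostate cancer cells by electrode impedance at 80 hours after dosing. Test articles ran at eight concentrations (1:4 steps, top 100 uM final) in biological duplicate.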

AR (gene 367) [6] = target: AR (gene 367) (UniProt P10275); test: ACEA_AR_agonist_80hr: ACEA Biosciences xCELLigence Real-Time Cell Analysis on Androgen Receptor Agonism for Proliferation (AID 2283783);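 note: hits increase impedance growth signal above DMSO baseline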
Method in brief: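 Impedance (RT-CES) growth signal at 80 h post-dose; 22Rv1 cells, 8-pt 1:4 series, top 100 uM final, DMSO ≤0.5%; duplicate plates; gain-of-signal fit relative to DMSO baseline.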

Q: For `COc1ccc(S(=O)(=O)N2C(=O)[C@@](c3ccccc3OC)(N3C[C@H](O)C[C@H]3C(=O)N(C)C)c3cc(Cl)ccc32)c(OC)c1`, which AC50 [1] is on record?
A: 20.3 µM (active)

Q: And the AC50 [2]?
A: 20.5 µM (active)

Q: And the AC50 [3]?
A: 24.3 µM (active)

Q: What about the outcome [4] of the same compound?
A: inactive

Q: What about the AC50 (AR (gene 367) [5]) of the same compound?
A: 24 µM (active)

Q: Which results are given for `FC(F)(F)C(F)(F)C(F)(F)C(F)(F)C(F)(F)C(F)(F)CCI`?
A: outcome [1]: inactive; outcome [2]: inactive; outcome [3]: inactive

Q: Which results are given for `CCCCCCC(=O)OCC`?
A: AC50 [1]: 87.7 µM (active); outcome [2]: inactive; outcome [3]: inactive

Q: For `CNCc1cc(F)ccc1Oc1ccc(Cl)c(Cl)c1`, which AC50 [1] is on record?
A: 75.9 µM (active)

Q: What about the AC50 [2] of the same compound?
A: 67.4 µM (active)

Q: And the AC50 [3]?
A: 29.9 µM (active)

Q: Which outcome [1] does the source give for `Cc1ccc(C(C)C)c(O)c1` here?
A: inactive

Q: What about the outcome [2] of the same compound?
A: inactive

Q: What about the outcome [3] of the same compound?
A: inactive

Q: Which AC50 [1] does the source give for `CN[C@H]1CC[C@@H](c2ccc(Cl)c(Cl)c2)c2ccc(S(N)(=O)=O)cc21` here?
A: 15.2 µM (active)

Q: And the AC50 [2]?
A: 15.7 µM (active)

Q: What about the AC50 [3] of the same compound?
A: 10.9 µM (active)

Q: What about the AC50 (AR (gene 367) [5]) of the same compound?
A: 13.1 µM (active)

Q: With `CC(=O)OC/C=C(\C)CCC=C(C)C` as the compound, how does the outcome [1] read?
A: inactive

Q: What about the outcome [2] of the same compound?
A: inactive

Q: And the outcome [3]?
A: inactive

Q: For `COC(=O)c1ccc(O)cc1`, which outcome [1] is on record?
A: inactive

Q: And the AC50 [2]?
A: 12.7 µM (active)

Q: And the outcome [4]?
A: inactive

Q: Which results are given for `O=C(N[C@@H](Cc1ccccc1)[C@@H](O)C(=O)N1C[C@@H](O)[C@@H](O)C1)c1cc2cc(Cl)ccc2[nH]1`?
A: AC50 [1]: 69.6 µM (active); AC50 [2]: 30.9 µM (active); AC50 [3]: 55.2 µM (active)

Q: Which outcome [1] does the source give for `CCNc1cccc(C)c1` here?
A: inactive

Q: What about the outcome [2] of the same compound?
A: inactive

Q: And the outcome [3]?
A: inactive

Q: With `Cc1oc(-c2ccccc2)nc1CCOc1cccc2c1ccn2CCC(=O)O` as the compound, how does the AC50 [1] read?
A: 68.8 µM (active)

Q: And the AC50 [2]?
A: 65.7 µM (active)

Q: What about the outcome [3] of the same compound?
A: inactive

Q: What about the outcome [4] of the same compound?
A: inactive

Q: Which AC50 [1] does the source give for `O=c1[nH]cc(F)c(=O)[nH]1` here?
A: 2.42 µM (active)

Q: What about the AC50 [2] of the same compound?
A: 1.76 µM (active)

Q: What about the AC50 [4] of the same compound?
A: 3.17 µM (active)

Q: What does the source list for `CNC(=O)[C@H]1O[C@@H](n2cnc3c(NCc4cc(Cl)ccc4OCc4cc(C)no4)ncnc32)[C@H](O)[C@@H]1N`?
A: outcome [1]: inactive; outcome [2]: inactive; outcome [3]: inactive; outcome (AR (gene 367) [5]): inactive

Q: Which outcome [1] does the source give for `COc1ccc(C)cc1N` here?
A: inactive

Q: What about the outcome [2] of the same compound?
A: inactive

Q: What about the outcome [3] of the same compound?
A: inactive

Q: And the outcome (AR (gene 367) [5])?
A: inactive

Q: For `CC1=C(/C=C/C(C)=C/C=C/C(C)=C/CO)C(C)(C)CCC1`, which AC50 [1] is on record?
A: 72.2 µM (active)

Q: What about the AC50 [2] of the same compound?
A: 79.8 µM (active)

Q: And the outcome [3]?
A: inactive

Q: And the outcome [4]?
A: inactive

Q: With `COc1cc(/C=C/C(=O)CC(=O)/C=C/c2ccc(O)c(OC)c2)ccc1O` as the compound, how does the AC50 [1] read?
A: 27 µM (active)

Q: What about the AC50 [2] of the same compound?
A: 23.2 µM (active)

Q: What about the outcome [3] of the same compound?
A: inactive

Q: And the outcome (AR (gene 367) [6])?
A: inactive

Q: And the AC50 (AR (gene 367) [5])?
A: 25.9 µM (active)

Q: What does the source list for `Cc1cc(=O)[nH]c(=S)[nH]1`?
A: outcome [1]: inactive; AC50 [2]: 9.94 µM (active); outcome [3]: inactive

Q: What does the source list for `CCOc1ccc2c(c1)C(C)=CC(C)(C)N2`?
A: AC50 [1]: 79.8 µM (active); AC50 [2]: 89.5 µM (active); outcome [3]: inactive; outcome (AR (gene 367) [6]): inactive; AC50 (AR (gene 367) [5]): 72.2 µM (active)

Q: With `C1CCC(SSC2CCCCC2)CC1` as the compound, how does the AC50 [1] read?
A: 77.7 µM (active)

Q: And the AC50 [2]?
A: 78.3 µM (active)

Q: What about the AC50 [3] of the same compound?
A: 92.3 µM (active)

Q: With `COc1cc(-c2nc(NC(=O)c3cc4cc(C)cc(C)c4n3CC(=O)O)sc2CCC2CCCCC2)c(OC)cc1Cl` as the compound, how does the AC50 [1] read?
A: 9.71 µM (active)

Q: And the AC50 [2]?
A: 9.23 µM (active)

Q: What about the AC50 [3] of the same compound?
A: 11.4 µM (active)

Q: What about the AC50 (AR (gene 367) [5]) of the same compound?
A: 11.6 µM (active)
